The text below walks through data of the supplement of paper PMC12645437, “Orthogonal IMiD-Degron Pairs Induce Selective Protein Degradation in Cells” (ACS Chemical Biology, 2025).

This assay addresses T1, CRBN, Q96SW2.
T1 chain: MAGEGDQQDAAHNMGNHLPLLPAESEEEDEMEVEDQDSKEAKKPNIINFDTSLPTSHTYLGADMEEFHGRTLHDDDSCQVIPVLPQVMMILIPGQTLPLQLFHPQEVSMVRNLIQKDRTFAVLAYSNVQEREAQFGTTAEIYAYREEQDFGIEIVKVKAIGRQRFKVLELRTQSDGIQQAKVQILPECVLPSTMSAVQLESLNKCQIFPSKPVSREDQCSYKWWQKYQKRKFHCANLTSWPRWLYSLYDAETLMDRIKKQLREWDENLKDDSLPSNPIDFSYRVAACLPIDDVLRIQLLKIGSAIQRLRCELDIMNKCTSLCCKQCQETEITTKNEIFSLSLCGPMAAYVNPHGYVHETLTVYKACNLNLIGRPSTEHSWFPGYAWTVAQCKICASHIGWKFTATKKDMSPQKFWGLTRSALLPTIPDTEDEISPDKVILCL
The experiment in a line: log2 fold change of degron read counts, EGFP-low vs EGFP+ sorted cells (limma voom), compound-induced degradation; higher = more compound-induced degradation of the degron-EGFP fusion; degrons are variants of IKZF1/3 zinc finger 2; compound dose not given here. The settings on record: Jurkat, 18 h.

Where [1] appears, read: compound: compound 19 (5-tert-butyl-thalidomide).
The mark [2] stands for this setting: compound: compound 22 (5-morpholino-thalidomide).
Where [3] appears, read: compound: compound 33 (diphenyl IMiD analogue).

The full ranking holds about 8,300 sequences; the median of “log2 fold change of degron read counts, EGFP-low vs EGFP+ sorted cells (limma voom), compound-induced degradation” is about -1.1, and the highest 2% start at about 3.2. Many of the other results were omitted from the sample, so the highest values are more common in it than they were.
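Further: pooled lentiviral library of zinc finger degron-EGFP fusions in mCherry-positive Jurkat cells, FACS-sorted after compound exposure, with degron abundance counted by next-generation sequencing.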

B1: 46F_47Q_49N_50Q_52G_53A_54N_55F_67L_, Q9UKT9 (peptide)
chain: FQCNQCGANFTQKGNLLRHIKL
Turning to B1, the “log2 fold change of degron read counts” value is -2.24 under setting [1], -1.57 under setting [2], -1.76 under setting [3] and -0.0144 (compound: thalidomide).

B2: 46F_47S_49D_50Q_52G_53A_54L_55F_67L_, Q9UKT9 (peptide)
chain: FSCDQCGALFTQKGNLLRHIKL
With B2, the “log2 fold change of degron read counts” value under setting [1] was -2.6, the “log2 fold change of degron read counts” value under setting [2] is -3.3, the “log2 fold change of degron read counts” value under setting [3] is -0.185 and the “log2 fold change of degron read counts” value (compound: thalidomide) was -3.02.

B3: 46F_47N_49S_50V_52G_53H_54N_55F_67L_, Q9UKT9 (peptide)
chain: FNCSVCGHNFTQKGNLLRHIKL
On to B3, for which the “log2 fold change of degron read counts” value runs as follows: under setting [1], -2.71; under setting [2], -4.15; under setting [3], -3.1; (compound: thalidomide) -2.83.

B4: 46F_47W_49P_50I_52G_53H_54Y_55F_67L_, Q9UKT9 (peptide)
chain: FWCPICGHYFTQKGNLLRHIKL
Turning to B4, the “log2 fold change of degron read counts” value by setting is: under setting [1], -0.542; under setting [2], -0.321; under setting [3], -0.506; (compound: thalidomide) -0.28.

B5: 46F_47K_49N_50V_52G_53A_54E_55F_67L_, Q9UKT9 (peptide)
chain: FKCNVCGAEFTQKGNLLRHIKL
With B5, the “log2 fold change of degron read counts” value was -3.18 under setting [1], -3.1 under setting [2], -3.12 under setting [3] and -2.1 (compound: thalidomide).

B6: 46F_47H_49P_50I_52G_53A_54T_55F_67L_, Q9UKT9 (peptide)
chain: FHCPICGATFTQKGNLLRHIKL
Turning to B6, the “log2 fold change of degron read counts” value under setting [1] came to 1.64, the “log2 fold change of degron read counts” value under setting [2] was 1.89, the “log2 fold change of degron read counts” value under setting [3] amounted to 1.62 and the “log2 fold change of degron read counts” value (compound: thalidomide) is 0.481.

B7: 46F_47K_49E_50V_52G_53A_54P_55F_67L_, Q9UKT9 (peptide)
chain: FKCEVCGAPFTQKGNLLRHIKL
Take B7: the “log2 fold change of degron read counts” value reads like this: under setting [1], 2.02; under setting [2], 1.13; under setting [3], -1.28; (compound: thalidomide) 1.95.

B8: 46F_47M_49E_50V_52G_53A_54P_55F_67L_, Q9UKT9 (peptide)
chain: FMCEVCGAPFTQKGNLLRHIKL
With B8, the “log2 fold change of degron read counts” value came out at 2.75 under setting [1], 3.55 under setting [2], 3.12 under setting [3] and 2.6 (compound: thalidomide).

B9: 46F_47E_49E_50V_52G_53A_54P_55F_67L_, Q9UKT9 (peptide)
chain: FECEVCGAPFTQKGNLLRHIKL
Take B9: the “log2 fold change of degron read counts” value was 1.65 under setting [1], -1.41 under setting [2], 0.683 under setting [3] and 1.6 (compound: thalidomide).

B10: 46L_47C_49P_50I_52G_53F_54F_55C_67L_, Q9UKT9 (peptide)
chain: LCCPICGFFCTQKGNLLRHIKL
Take B10: the “log2 fold change of degron read counts” value reads like this: under setting [1], 1.09; under setting [2], 1.75; under setting [3], 2.77; (compound: thalidomide) 2.39.

B11: 46L_47G_49P_50I_52G_53F_54F_55C_67L_, Q9UKT9 (peptide)
chain: LGCPICGFFCTQKGNLLRHIKL
In the case of B11, the “log2 fold change of degron read counts” value turned out to be 3.27 under setting [1], 2.15 under setting [2], 2.31 under setting [3] and 1.94 (compound: thalidomide).

B12: 46L_47H_49P_50I_52G_53F_54F_55C_67L_, Q9UKT9 (peptide)
chain: LHCPICGFFCTQKGNLLRHIKL
On to B12, for which the “log2 fold change of degron read counts” value worked out at 2.35 under setting [1], 2.51 under setting [2], 2.79 under setting [3] and 2.23 (compound: thalidomide).

B13: 46L_47A_49P_50I_52G_53F_54F_55C_67L_, Q9UKT9 (peptide)
chain: LACPICGFFCTQKGNLLRHIKL
With B13, the “log2 fold change of degron read counts” value by setting is: under setting [1], 3.31; under setting [2], 2.49; under setting [3], 2.27; (compound: thalidomide) 2.24.

B14: 46L_47W_49P_50I_52G_53F_54F_55C_67L_, Q9UKT9 (peptide)
chain: LWCPICGFFCTQKGNLLRHIKL
On to B14, for which the “log2 fold change of degron read counts” value by setting is: under setting [1], 2.66; under setting [2], 3.04; under setting [3], 2.81; (compound: thalidomide) 2.05.

B15: 46L_47S_49P_50I_52G_53F_54F_55C_67L_, Q9UKT9 (peptide)
chain: LSCPICGFFCTQKGNLLRHIKL
For B15, the “log2 fold change of degron read counts” value was 2.05 under setting [1], 1.71 under setting [2], 2.64 under setting [3] and 2.39 (compound: thalidomide).

B16: 46F_47V_49N_50Q_52G_53A_54A_55F_67L_, Q9UKT9 (peptide)
chain: FVCNQCGAAFTQKGNLLRHIKL
Consider B16, for which the “log2 fold change of degron read counts” value was -2.28 under setting [1], -0.788 under setting [2], -0.293 under setting [3] and -0.146 (compound: thalidomide).

B17: 46F_47T_49N_50Q_52G_53R_54R_55F_67L_, Q9UKT9 (peptide)
chain: FTCNQCGRRFTQKGNLLRHIKL
For B17, the “log2 fold change of degron read counts” value is -2.59 under setting [1], -2.14 under setting [2], -1.95 under setting [3] and -1.42 (compound: thalidomide).

B18: 46F_47H_49P_50I_52G_53R_54F_55F_67L_, Q9UKT9 (peptide)
chain: FHCPICGRFFTQKGNLLRHIKL
For the sequence B18, the “log2 fold change of degron read counts” value under setting [1] was -0.744, the “log2 fold change of degron read counts” value under setting [2] was -1.72, the “log2 fold change of degron read counts” value under setting [3] was -0.739 and the “log2 fold change of degron read counts” value (compound: thalidomide) is -1.66.
